The values below come from ChEMBL document CHEMBL3988442, “University of Dundee, Small-Polar-MMV Screening Library” (2021).

For some assays here: Entries with a potency or affinity are not part of this list.

Common to all, as to parameters: scale not given: direction of the effect not stated beside the values
Assay [1] concerns the target Protein translocase subunit SecA (Escherichia coli (strain K12)) (UniProt P10408). As to the kind of experiment: Assay to Identify E. coli SecA ATPase Inhibitors. In kind it is functional. The settings on record: 30 µM.
For assay [2], the target named is T1, Ubiquitin-activating enzyme e1, putative (Leishmania donovani (strain BPK282A1)) (UniProt E9BSI1).
T1 sequence (whole entry): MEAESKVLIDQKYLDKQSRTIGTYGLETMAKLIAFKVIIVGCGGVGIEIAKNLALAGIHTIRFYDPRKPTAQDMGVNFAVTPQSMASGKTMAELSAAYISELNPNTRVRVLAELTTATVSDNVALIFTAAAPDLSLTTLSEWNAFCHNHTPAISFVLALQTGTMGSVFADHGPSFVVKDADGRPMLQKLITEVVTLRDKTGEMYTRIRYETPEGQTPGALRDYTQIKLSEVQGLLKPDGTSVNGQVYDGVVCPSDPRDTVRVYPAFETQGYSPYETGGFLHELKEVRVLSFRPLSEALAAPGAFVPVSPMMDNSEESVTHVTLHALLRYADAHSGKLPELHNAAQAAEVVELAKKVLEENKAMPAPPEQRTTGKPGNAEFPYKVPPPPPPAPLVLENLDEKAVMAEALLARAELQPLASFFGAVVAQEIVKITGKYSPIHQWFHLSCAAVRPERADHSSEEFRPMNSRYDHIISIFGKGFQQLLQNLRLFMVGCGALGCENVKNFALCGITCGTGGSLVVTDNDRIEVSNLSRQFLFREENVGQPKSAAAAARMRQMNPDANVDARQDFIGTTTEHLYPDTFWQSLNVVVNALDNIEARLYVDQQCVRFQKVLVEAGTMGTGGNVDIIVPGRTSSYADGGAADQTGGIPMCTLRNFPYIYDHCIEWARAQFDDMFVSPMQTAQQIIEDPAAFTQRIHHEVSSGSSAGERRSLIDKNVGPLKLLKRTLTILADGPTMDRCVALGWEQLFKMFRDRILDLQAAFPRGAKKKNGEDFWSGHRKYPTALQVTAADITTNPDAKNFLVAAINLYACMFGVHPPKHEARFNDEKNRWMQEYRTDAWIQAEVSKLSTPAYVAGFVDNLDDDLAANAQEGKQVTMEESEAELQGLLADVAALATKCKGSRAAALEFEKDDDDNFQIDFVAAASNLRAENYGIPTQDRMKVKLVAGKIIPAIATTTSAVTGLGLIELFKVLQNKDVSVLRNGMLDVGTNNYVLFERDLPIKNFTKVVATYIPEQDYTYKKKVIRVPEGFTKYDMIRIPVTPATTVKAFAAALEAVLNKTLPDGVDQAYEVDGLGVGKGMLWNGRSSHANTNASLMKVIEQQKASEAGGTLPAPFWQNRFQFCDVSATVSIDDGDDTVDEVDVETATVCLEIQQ
As to the kind of experiment: Leishmania donovani Ubiquitin Activating Enzyme (LdE1). The conditions noted are these: 30 µM. The assay is classed as functional.

For assay [3], the target named is AMP-activated protein kinase, AMPK (Homo sapiens) (UniProt P54646+O43741+P54619+Q9UGJ0+Q9Y478+Q13131+Q9UGI9). Nature of the assay: AMP-dependent Kinase enzyme assay. An in vitro enzyme assay that detects ADP turnover that is directly proportional to AMPK activity. This uses naive AMPK that is activated during the assay with MK-8722. In kind it is functional. The settings on record: 30 µM.

The target of assay [4] is Sialic acid-binding Ig-like lectin 9 (Homo sapiens) (UniProt Q9Y336). As to the kind of experiment: Hs-Siglec9 ALPHAscreen SOP 20170721. The settings on record: 10 µM. (In general: Alpha assays give light when donor and acceptor beads are brought close together.)
Another assay concerns Trypanosoma cruzi. As to the kind of experiment: Trypanosoma cruzi phosphomannomutase and mannose-1-phosphate guanylyltransferase assay. In kind it is functional. The settings on record: 10 µM.
The target in assay [5] is T2, Arginase-2, mitochondrial (Homo sapiens) (UniProt P78540).
T2 sequence (whole entry): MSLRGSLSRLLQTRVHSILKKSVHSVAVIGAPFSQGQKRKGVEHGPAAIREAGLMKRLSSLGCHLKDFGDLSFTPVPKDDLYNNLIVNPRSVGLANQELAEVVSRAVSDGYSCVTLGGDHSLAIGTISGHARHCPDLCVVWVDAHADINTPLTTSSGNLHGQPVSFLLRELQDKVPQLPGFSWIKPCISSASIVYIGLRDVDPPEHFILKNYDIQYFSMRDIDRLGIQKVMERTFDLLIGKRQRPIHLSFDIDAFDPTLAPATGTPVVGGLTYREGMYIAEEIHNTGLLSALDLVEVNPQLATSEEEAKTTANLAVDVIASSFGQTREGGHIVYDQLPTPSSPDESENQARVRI
Nature of the assay: in vitro enzyme assay to detect the production of urea directly proportional to the activity of Arginase II. Further: in the data most compounds retested in dose-response had high values. The assay is classed as functional. The settings on record: 33.3 µM.

Assay [6] has as its target T3, Proteasome subunit beta (Trypanosoma cruzi) (UniProt O96673).
T3 sequence (whole entry): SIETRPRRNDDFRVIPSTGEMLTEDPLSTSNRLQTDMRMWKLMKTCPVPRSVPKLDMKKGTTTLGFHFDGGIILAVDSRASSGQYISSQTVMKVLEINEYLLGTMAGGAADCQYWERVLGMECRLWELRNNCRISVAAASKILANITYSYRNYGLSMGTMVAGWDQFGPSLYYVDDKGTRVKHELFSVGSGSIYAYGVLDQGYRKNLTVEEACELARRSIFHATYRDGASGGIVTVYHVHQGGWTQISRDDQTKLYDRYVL
As to the kind of experiment: Trypanosoma cruzi proteasome chymotrypsin-like activity (TcProtChymo) assay. Further: in the data most compounds retested in dose-response had high values. In kind it is functional. The settings on record: 9.37 µM.

The species entered for the next assay is Homo sapiens. As to the kind of experiment: To identify inhibition of the IFN signalling (Jak-Stat) pathway via expression of an eGFP reporter gene under the control of an IFN-stimulated response element (ISRE) containing MxA promoter. In kind it is functional. The conditions noted are these: 30 µM. For orientation: In a reporter assay the amount or activity of a reporter protein is the signal.

In assay [7] the target is T4, Tyrosyl-tRNA synthetase, putative (Trypanosoma cruzi (strain CL Brener)) (UniProt Q4DSP6).
T4 sequence (whole entry): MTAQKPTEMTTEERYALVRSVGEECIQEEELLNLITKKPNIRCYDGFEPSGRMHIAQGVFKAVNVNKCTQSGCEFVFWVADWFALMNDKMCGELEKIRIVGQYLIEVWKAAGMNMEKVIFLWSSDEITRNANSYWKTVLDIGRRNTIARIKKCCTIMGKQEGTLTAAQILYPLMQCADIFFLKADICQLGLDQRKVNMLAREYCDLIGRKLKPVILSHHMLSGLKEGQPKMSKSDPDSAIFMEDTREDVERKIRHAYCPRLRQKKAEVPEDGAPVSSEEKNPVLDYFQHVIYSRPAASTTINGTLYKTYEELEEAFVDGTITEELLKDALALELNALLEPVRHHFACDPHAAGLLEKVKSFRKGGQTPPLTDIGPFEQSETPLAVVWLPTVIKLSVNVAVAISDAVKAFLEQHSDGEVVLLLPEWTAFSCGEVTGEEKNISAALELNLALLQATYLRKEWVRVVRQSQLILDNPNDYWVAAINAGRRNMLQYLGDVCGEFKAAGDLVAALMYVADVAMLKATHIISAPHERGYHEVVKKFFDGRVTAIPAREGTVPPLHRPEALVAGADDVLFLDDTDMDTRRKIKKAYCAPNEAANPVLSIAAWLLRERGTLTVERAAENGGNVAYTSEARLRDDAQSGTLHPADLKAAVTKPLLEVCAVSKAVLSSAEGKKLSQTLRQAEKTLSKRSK
As to the kind of experiment: Trypanosoma cruzi tyrosyl tRNA synthetase (TcYRS) _High Tyrosine SOP. Further: in the data most compounds retested in dose-response had high values. The assay is classed as functional. The settings on record: 30 µM.

Assay [8] addresses T4, Tyrosyl-tRNA synthetase, putative (Trypanosoma cruzi (strain CL Brener)). Nature of the assay: Trypanosoma cruzi tyrosyl tRNA synthetase (TcYRS) SOP. The assay is classed as functional. The settings on record: 30 µM.
The target in assay [9] is Chromo domain-containing protein 1 (Saccharomyces cerevisiae (strain ATCC 204508 / S288c) (Baker's yeast)) (UniProt P32657). As to the kind of experiment: ScCHD-1 Enzyme Inhibition Assay. Further: in the data most compounds retested in dose-response had high values. In kind it is functional. The conditions noted are these: 30 µM.
Chain of Chromo domain-containing protein 1 (Saccharomyces cerevisiae (strain ATCC 204508 / S288c) (Baker's yeast)) (P32657 whole entry, the tested form may be a part): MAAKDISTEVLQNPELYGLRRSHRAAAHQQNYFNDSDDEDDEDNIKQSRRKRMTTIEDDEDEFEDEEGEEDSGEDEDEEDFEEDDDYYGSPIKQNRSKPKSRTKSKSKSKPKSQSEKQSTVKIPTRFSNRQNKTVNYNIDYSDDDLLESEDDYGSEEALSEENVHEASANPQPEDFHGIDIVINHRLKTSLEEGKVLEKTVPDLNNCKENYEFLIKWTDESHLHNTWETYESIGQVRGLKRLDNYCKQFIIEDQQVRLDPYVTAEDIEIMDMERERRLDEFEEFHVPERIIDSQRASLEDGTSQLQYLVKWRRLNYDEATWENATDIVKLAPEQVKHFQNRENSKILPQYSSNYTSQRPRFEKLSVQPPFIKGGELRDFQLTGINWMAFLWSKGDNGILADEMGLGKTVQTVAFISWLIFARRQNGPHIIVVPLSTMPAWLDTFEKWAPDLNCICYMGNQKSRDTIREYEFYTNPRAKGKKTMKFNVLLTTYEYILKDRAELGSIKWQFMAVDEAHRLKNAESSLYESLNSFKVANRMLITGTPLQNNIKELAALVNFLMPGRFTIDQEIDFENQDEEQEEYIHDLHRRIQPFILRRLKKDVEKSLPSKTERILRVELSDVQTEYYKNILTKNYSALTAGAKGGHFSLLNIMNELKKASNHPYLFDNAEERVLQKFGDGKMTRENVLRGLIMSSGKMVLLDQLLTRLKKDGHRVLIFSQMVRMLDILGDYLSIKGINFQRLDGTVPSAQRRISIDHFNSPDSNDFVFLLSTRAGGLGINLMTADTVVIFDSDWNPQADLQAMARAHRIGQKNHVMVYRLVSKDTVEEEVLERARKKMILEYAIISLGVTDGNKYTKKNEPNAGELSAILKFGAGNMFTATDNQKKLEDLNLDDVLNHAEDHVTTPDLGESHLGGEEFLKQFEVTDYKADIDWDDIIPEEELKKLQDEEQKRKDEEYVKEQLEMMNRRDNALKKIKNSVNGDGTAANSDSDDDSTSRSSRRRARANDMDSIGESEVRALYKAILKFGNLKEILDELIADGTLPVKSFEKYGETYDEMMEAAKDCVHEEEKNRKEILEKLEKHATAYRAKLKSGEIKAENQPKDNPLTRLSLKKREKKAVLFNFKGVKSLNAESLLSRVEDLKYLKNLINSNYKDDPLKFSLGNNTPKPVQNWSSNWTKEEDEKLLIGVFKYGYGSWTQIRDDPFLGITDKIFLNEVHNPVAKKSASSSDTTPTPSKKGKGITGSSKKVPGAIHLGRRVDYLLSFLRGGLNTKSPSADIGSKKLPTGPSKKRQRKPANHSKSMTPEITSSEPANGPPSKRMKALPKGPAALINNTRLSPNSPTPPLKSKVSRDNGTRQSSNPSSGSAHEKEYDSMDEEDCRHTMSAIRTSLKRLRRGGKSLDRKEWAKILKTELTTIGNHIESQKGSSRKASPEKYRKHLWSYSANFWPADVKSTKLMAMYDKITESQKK

Chain of Protein translocase subunit SecA (Escherichia coli (strain K12)) (P10408 whole entry): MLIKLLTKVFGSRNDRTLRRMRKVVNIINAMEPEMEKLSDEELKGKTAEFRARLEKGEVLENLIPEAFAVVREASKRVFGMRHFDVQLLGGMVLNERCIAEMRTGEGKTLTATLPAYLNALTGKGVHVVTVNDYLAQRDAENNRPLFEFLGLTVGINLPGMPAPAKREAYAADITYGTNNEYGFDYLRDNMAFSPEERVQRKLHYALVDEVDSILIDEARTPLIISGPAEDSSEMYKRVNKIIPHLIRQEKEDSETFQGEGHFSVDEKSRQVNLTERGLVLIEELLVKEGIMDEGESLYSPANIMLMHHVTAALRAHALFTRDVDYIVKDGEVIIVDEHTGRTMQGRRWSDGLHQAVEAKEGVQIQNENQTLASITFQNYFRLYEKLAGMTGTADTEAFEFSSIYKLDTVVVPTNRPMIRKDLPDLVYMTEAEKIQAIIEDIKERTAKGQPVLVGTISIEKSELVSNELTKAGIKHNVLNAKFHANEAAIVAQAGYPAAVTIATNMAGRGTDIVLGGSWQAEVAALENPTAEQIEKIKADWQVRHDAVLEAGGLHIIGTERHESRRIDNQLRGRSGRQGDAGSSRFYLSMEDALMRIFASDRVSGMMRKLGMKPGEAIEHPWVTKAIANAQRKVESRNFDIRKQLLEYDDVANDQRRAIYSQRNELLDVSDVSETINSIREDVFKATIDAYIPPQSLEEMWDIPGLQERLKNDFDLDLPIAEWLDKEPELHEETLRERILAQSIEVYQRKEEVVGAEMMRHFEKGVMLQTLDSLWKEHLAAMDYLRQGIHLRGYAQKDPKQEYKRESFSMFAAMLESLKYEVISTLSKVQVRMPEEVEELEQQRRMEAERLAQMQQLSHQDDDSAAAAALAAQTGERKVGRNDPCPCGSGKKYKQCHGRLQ
Chain of Sialic acid-binding Ig-like lectin 9 (Homo sapiens) (Q9Y336 whole entry): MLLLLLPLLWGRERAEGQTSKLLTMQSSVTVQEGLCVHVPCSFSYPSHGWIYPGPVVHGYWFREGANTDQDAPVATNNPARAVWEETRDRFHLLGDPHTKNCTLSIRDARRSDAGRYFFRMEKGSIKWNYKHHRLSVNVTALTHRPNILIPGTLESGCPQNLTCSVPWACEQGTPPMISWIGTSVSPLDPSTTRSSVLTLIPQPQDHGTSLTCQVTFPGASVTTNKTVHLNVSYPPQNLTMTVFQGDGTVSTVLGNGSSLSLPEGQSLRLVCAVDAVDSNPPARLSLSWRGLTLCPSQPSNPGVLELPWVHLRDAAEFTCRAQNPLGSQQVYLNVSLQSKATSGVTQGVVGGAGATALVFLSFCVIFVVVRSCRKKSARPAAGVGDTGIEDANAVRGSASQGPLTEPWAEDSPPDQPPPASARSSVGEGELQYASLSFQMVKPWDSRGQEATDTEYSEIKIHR

For the molecule `CCN(Cc1ccc(OC)c(F)c1)C(=O)c1ccc(C)[nH]c1=O`, the Percent Effect in assay [1] is -3.17%; in assay [2] it was 10.5%; in assay [3], 2.62%; in assay [4] it was 9.42%; in the assay with Trypanosoma cruzi, -0.188%; in assay [5] it was 2.3%. The Percent Effect in assay [6] was 4.68%; in the assay listed under Homo sapiens, 8.35%; in assay [7], 8.33%; in assay [8] it was 19.5%; in assay [9], -8.67%.
For the molecule `Cc1ccc(C(=O)N2CCSCC2)cc1NC(=O)Cn1cncn1`, the Percent Effect in [1] is -4.05%; in assay [2], 16.4%; in assay [3] it was -5.58%; in assay [4] it was 10.2%; in the assay with Trypanosoma cruzi it was 7.74%; in assay [5], -7.98%. For the same molecule, the Percent Effect in [6] was 17.6%; in the assay listed under Homo sapiens, -4.75%; in assay [7] it was 6.25%; in assay [8], 18.5%; in assay [9] it was -7.01%.
For the molecule `CC(C)N(C)Cc1cn2c(n1)CN(Cc1ccsc1)CC2`, the Percent Effect was 5.48% in assay [1]; 11% in [2]; 1.28% in assay [3]; 6.24% in assay [4]; -5.56% in the assay on Trypanosoma cruzi; -3.19% in assay [5]. Besides, the Percent Effect in assay [6] turned out to be 9.33%; in the assay listed under Homo sapiens, 18.4%; in [7], 7.29%; in assay [8], 8.64%; in assay [9], 2.73%.
Take `Cc1nc(N2CCCC2)nc2c1CCN(Cc1ccco1)CC2`: the Percent Effect in assay [1] is -1.94%; in [2], 10.7%; in [3], 8.01%; in assay [4], 0.178%; with Trypanosoma cruzi it was 0%; in assay [5], -45.3%. Also, the Percent Effect in assay [6] was 20.7%; in the assay filed under Homo sapiens, -2.8%; in assay [7], 3.12%; in assay [8] it was 12.5%; in assay [9] it was -9.82%.
With `Cc1noc([C@H]2C[C@@H]3CCN(C(=O)C4CCOCC4)C[C@H]3O2)n1`, the Percent Effect in assay [1] was -3.88%; in [2], 0%; in [3] it was 7.28%; in assay [4] it was 1.95%; in the assay on Trypanosoma cruzi it was -3.81%; in assay [5], 8.6%. Besides, the Percent Effect in assay [6] is 17%; in the assay filed under Homo sapiens it was -2.45%; in [7] it was 1.08%; in assay [8], 5.13%; in [9] it was 3.17%.
For `Cc1nc(CO[C@@H]2CN(Cc3cnn(C)c3)[C@@H]3COC[C@@H]32)cs1`, the Percent Effect in assay [1] is -0.847%; in assay [2] it was 13.7%; in assay [3] it was 1.23%; in [4], 4.76%; in the assay on Trypanosoma cruzi, -2.58%; in assay [5], 1.6%. Besides, the Percent Effect in assay [6] was found to be 7.96%; in the assay listed under Homo sapiens, 2.98%; in assay [7], 3.12%; in [8] it was 11.1%; in assay [9], 3.26%.
In the case of `CNS(=O)(=O)c1cccc(CNc2ccc(C(F)(F)F)nn2)c1`, the Percent Effect in assay [1] was -5.02%; in assay [2], 8.11%; in [3] it was -4.31%; in assay [4] it was -0.144%; with Trypanosoma cruzi it was -3.87%; in assay [5], 30.9%. Moreover, the Percent Effect in [6] was -1.62%; in the assay listed under Homo sapiens, 19.2%; in assay [7] it was 4.43%; in [8], 6.17%; in assay [9], -1.87%.
As to `CN(Cc1nc(N)c2ccccc2n1)C1CCCN(c2cccnn2)C1` (stereo not given), the Percent Effect was -4.12% in assay [1]; -5.2% in [2]; -10.2% in assay [3]; 5.86% in [4]; 7.49% in the assay on Trypanosoma cruzi; -1.07% in [5]. In addition, the Percent Effect was 13.3% in assay [6]; -0.131% in the assay filed under Homo sapiens; 9.71% in assay [7]; 14.6% in assay [8]; -9.67% in assay [9].
Regarding `Cc1nn(CC(=O)N2CCC(Nc3cccnn3)CC2)c(C)c1Cl`, the Percent Effect in assay [1] is -7.99%; in assay [2], 10.5%; in assay [3], -2.51%; in assay [4] it was 1.71%; in the assay on Trypanosoma cruzi it was 10.3%; in assay [5], -4.6%. For the same molecule, the Percent Effect in assay [6] is 4.68%; in the assay filed under Homo sapiens, 14.1%; in assay [7], 6.37%; in assay [8], 19.5%; in assay [9], -11.8%.
On to `Cc1cc(CN(C)C2CCCN(Cc3noc(C4CC4)n3)C2)no1` (stereo not given), for which the Percent Effect in assay [1] is -2.13%; in [2], 15.8%; in assay [3] it was -10.8%; in [4], -8.06%; in the assay with Trypanosoma cruzi, -9.62%; in assay [5], -1.8%. In addition, the Percent Effect in assay [6] is 12.4%; in the assay listed under Homo sapiens, 15.9%; in assay [7] it was 1.48%; in assay [8], 3.7%; in assay [9] it was -9.14%.
